# Only some compounds are listed: those with a hit (about 2.3% of all), similar ones and a draw of the others.
# mIDH1 inhibitor = qHTS for Inhibitors of mutant isocitrate dehydrogenase 1 (IDH1): qHTS. Isocitrate dehydrogenase [NADP] cytoplasmic (Homo sapiens), O75874. Potency, µM (highest dose often 76.6 µM), for inactives: at the highest dose activity change, negative = inhibition, actives largely listed as inhibitors. IDH1-R132H enzyme, NADPH consumption, diaphorase/resazurin fluorescence. 390,000 tested, 0.093% active. AID 602179, 2012; further: potency means the concentration at half of the fitted maximal effect; on the % scale 0 is the no-effect control and ±100 the full control effect; nearly all actives have a fitted effect of over 65% in size
# Target sequence (O75874 whole entry R132H, stated change not applied): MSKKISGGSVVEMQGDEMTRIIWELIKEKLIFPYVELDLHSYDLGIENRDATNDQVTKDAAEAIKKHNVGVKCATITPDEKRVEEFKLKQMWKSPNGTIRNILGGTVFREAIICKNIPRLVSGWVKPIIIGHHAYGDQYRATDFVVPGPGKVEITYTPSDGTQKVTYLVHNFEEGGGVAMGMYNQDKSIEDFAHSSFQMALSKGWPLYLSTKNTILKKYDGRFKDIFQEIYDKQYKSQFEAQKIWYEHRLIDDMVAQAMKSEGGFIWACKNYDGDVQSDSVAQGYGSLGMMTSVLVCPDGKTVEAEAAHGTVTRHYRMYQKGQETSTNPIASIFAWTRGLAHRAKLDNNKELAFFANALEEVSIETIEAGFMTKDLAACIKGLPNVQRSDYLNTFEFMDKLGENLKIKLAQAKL
#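 IDH1-R132H (0.5 ug/mL dispensed) in pH 7.5 Tris buffer was preincubated 30 min with compound, then given a substrate mix of 0.016 mM NADPH and 2 mM alpha-KG for 80 min at room temperature; remaining NADPH was read by diaphorase/resazurin fluorescence.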
# Anesthetic bind = qHTS Assay for Identification of Novel General Anesthetics; apoferritin/1-aminoanthracene competitive binding, fluorescence; Potency, µM (doses to about 77.5 µM), without a hit: at the top dose activity change, negative = displacement, most hits filed as inhibitors; 350,000 tested, 0.074% active; AID 485281, 2010; further: potency means the concentration at half of the fitted maximal effect; on the % scale 0 is the no-effect control and ±100 the full control effect; nearly all actives have a fitted effect of over 20% in size
# Target sequence (P02791 2-175 limits assumed): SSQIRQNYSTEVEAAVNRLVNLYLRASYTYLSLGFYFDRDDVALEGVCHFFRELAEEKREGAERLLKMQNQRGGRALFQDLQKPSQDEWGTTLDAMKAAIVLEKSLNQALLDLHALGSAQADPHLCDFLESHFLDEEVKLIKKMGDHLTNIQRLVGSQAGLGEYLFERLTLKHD
#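 Steps: apoferritin (10 uM) was premixed with half-saturated 1-AMA in PBS, compounds were pin-transferred, plates stood 10 min at room temperature, fluorescence was read at 380/535 nm, and curves were fitted with a Hill equation.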
# Nrf2 ARE act = qHTS of Nrf2 Activators; Potency, µM (top dose mostly 46.1 µM), for the others: at the highest dose activation, usual class: activators; AID 624171, 2012; 410,000 tested, 0.31% active; AREc32 ARE-luciferase reporter (MCF7-derived line), luminescence, 24 h; further: potency means the concentration at half of the fitted maximal effect; % of control where 0% means no effect; nearly all actives have a fitted effect of over 65% in size
#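 Steps: seed AREc32_Fluc cells (1000/well, 5% FBS OPTI-MEM); incubate overnight at 37 deg C; add 23 nL compound; incubate 24 hr; add Steady-Glo; hold 30 min RT; read luminescence.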
# A549 tox = Nrf2 qHTS screen for inhibitors: counterscreen for cytotoxicity; A549 ARE-Fluc cells, CellTiter-Fluor viability, 18-24 h; Potency, µM (top dose mostly 46 µM), inactives show at the highest dose activity change, negative = cytotoxicity, usual class: inhibitors; 390,000 tested, 0.16% active; AID 504648, 2011; further: potency means the concentration at half of the fitted maximal effect; on the % scale 0 is the no-effect control and ±100 the full control effect
#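 A549 ARE-Fluc cells in 5% FBS OPTI-MEM, 5000 cells/well, rested 2 h then exposed to compounds in concentration-response for 18-24 h at 37 °C. Viability by CellTiter-Fluor fluorescence (Ex 405/Em 525) after 30 min; luciferase luminescence (BugLite, 15 min, RT) read afterwards.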
# Nrf2 block = Nrf2 qHTS screen for inhibitors. Potency, µM (titrated, usually from 46 µM), without a hit: at the top dose activity change, negative = inhibition, actives largely listed as inhibitors. A549 ARE-Fluc reporter, luciferase luminescence, 18-24 h. 360,000 tested, 2.1% active; further: potency means the concentration at half of the fitted maximal effect; on the % scale 0 is the no-effect control and ±100 the full control effect; nearly all actives have a fitted effect of over 60% in size
#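 A549 ARE_Fluc cells (5000/well, 5% FBS OPTI-MEM) pre-incubated 2 h, then treated with compounds 18-24 h at 37C/5% CO2 in concentration-response. CellTiter-Fluor viability read first; BugLite luciferase luminescence after 15 min at room temperature gives Nrf2 activity.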
# Giardia kill = Small Molecules that selectively kill Giardia lamblia: qHTS; Giardia lamblia trophozoite viability; 340,000 tested, 0.15% active; AID 540267, 2011; activity change, % at 7.66 µM, hits read low; in the data active means activity change below about -80%; inconclusive means between about -30% and that limit;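 further: parasites exposed to compound for two days anaerobically before the ATP read; on the % scale 0 is the no-effect control and ±100 the full control effect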
#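 Anaerobic 48 hrs incubation at 37 deg C of 100 trophozoites/well with test compounds; ATPLite 1-Step luminescence, 15-30 min RT, reports cellular ATP as viability.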
# An asterisk follows results filed as active; u = inconclusive; x = no result given; [ ] = remark or other dose. Unless noted, the call rests on the fitted dose curve; in most records, active means well fitted curve in the direction sought with a large enough effect; inconclusive means small, poorly fitted or top-dose-only effect, or another doubt; inactive means no such curve, though single readings can be large; an effect the other way counts as inactive or inconclusive.
SMILES,mIDH1 inhibitor,Anesthetic bind,Nrf2 ARE act,A549 tox,Nrf2 block,Giardia kill
COc1cc(NS(=O)(=O)c2ccc(C)cc2C)cc(OC)c1OC,5%,-22%,0%,-21%,10µM*,-3
CCCCCn1nc(C(=O)OCC(=O)c2c(N)n(C)c(=O)n(C)c2=O)c2ccccc2c1=O,0%,-4%,0%,-7%,-24%,7
CC(NC(=O)COC(=O)Cc1ccsc1)C1CC2CCC1C2 (configuration not stated),10%,16µM*,1%,x,5%,1
O=C(Nc1nc(-c2ccccc2)cs1)c1cccc([N+](=O)[O-])c1,-7%,u,5%,-24%,8.2µM*,-28
O=S(=O)(c1ccc(Cl)cc1)N1CCCC(c2nc(-c3ccc(F)cc3)no2)C1 (configuration not stated),-7%,x,0%,-4%,u,8
O=C(COc1ccccc1[N+](=O)[O-])NNC(=O)Nc1cccc2ccccc12,-2%,u,14µM*,-4%,u,3
CCSc1nnc(NC(=O)C2CCN(S(=O)(=O)c3ccccc3C(F)(F)F)CC2)s1,0%,-9%,0%,-2%,23µM*,-6
O=[N+]([O-])c1ccc(C(=S)N2CCN(c3ccc(F)cc3)CC2)cc1,5%,-14%,3%,-1%,18µM*,3
O=S1(=O)N=C(OCc2ccccc2)c2ccccc21,x,x,x,9%,u,x
Cc1cc(C)c(NS(=O)(=O)c2ccc3c(c2)NC(=O)C(C)C(=O)N3)c(C)c1 (configuration not stated),-3%,-17%,0%,-7%,-18%,-2
C#CCSc1nc(-c2ccccc2)cc(-c2ccccc2)c1C#N,-6%,-11%,5%,12%,-9%,x
COc1ccc2[nH]c3c(N4CCN(Cc5ccc6c(c5)OCO6)CC4)ncnc3c2c1,8%,153%,7%,-16%,u,4
COCCCNC(=O)CSc1nc2cc3c(cc2c(=O)n1CCCCCC(=O)NCc1ccc2c(c1)OCO2)OCO3,-1%,1%,0%,-5%,x,x
O=C(Nc1nnc(SCC(=O)N2CCCc3ccccc32)s1)c1cccc2ccccc12,-4%,-9%,-1%,6%,10%,7
Cc1ccc2c(=O)c3cccc(CC(=O)O)c3oc2c1C,x,6%,x,x,x,x
COc1ccc(C(C)C)cc1-c1cccc2nncn12,x,x,1%,x,x,x
Cc1cccc(N2CCN(C(=O)c3ccccc3SCC(=O)N3CCCC3)CC2)c1C,-2%,x,4%,u,23µM*,38
O=C1Nc2ccccc2Oc2cc([N+](=O)[O-])cc(Oc3ccccc3)c21,0%,-13%,8%,0%,u,-8
COCCCNC(=O)Cc1c(C)c2cc3c(cc2oc1=O)OC(C)(C)CC3,-7%,-4%,0%,-6%,-24%,-27
Cc1ccc(-c2cc(C(F)(F)F)c(C#N)c(SCCC#N)n2)o1,-2%,-13%,7.1µM*,-2%,7%,-16
COc1ccc(-c2noc(N3CCN(c4ccc(Cl)cc4)CC3)n2)cc1OC,-5%,2%,0%,1%,u,x
CCOc1ccc(-c2cn3c(n2)sc2cc(C(=O)NCCCN(CC)CC)ccc23)cc1,-3%,-6%,6%,6%,12%,x
Cc1ccccc1N(C)C1=N[S+](=O)([O-])c2ccccc21,x,x,x,1%,-2%,x
COc1ccccc1C(=O)NCC(=O)N=Nc1c(O)n(C(C)C)c2ccccc12,6%,-1%,0%,-15%,23µM*,19
Cc1ccccc1-c1noc(-c2ccccc2F)n1,8%,-12%,8.9µM*,-1%,x,2
SMILES,mIDH1 inhibitor,Anesthetic bind,Nrf2 ARE act,A549 tox,Nrf2 block,Giardia kill
CCCCn1nnnc1C1(C)CCC(=O)N1C1CC1 (configuration not stated),x,x,-1%,x,x,x
COC(=O)c1sc2cccc(F)c2c1S(=O)(=O)NCc1ccccc1Cl,6%,-6%,13µM*,-1%,28%,x
O=C(CC1C(=O)NCCN1Cc1cccc(Oc2ccccc2)c1)NCCc1ccccn1 (configuration not stated),6%,-19%,2%,0%,u,3
CC(C)CCCCCCCCCCCCC(=O)NCC(=O)NC1C(C)OC(Nc2ncnc3nc[nH]c23)C(O)C1O (configuration not stated),1%,x,-2%,u,0.037µM*,4
COc1ccc(NC(=O)CCc2nnc3n(CC(C)C)c(=O)c4ccccc4n23)cc1,0%,7%,0%,-8%,-11%,x
O=C1OCCC1Sc1nnc(-c2ccccc2)o1 (configuration not stated),9%,0%,-1%,-7%,-10%,7
Cc1ccsc1-c1ccnc(-n2cccc2)n1,8%,170%,5µM*,9%,u,-1
COc1ccc(-n2sc3c(c2=S)-c2cc(OC)ccc2NC3(C)C)cc1,1%,-5%,2%,-18%,21µM*,-21
CCCCCCSc1ccc([C@H]2N[C@@](C)(C(=O)OC)[C@H]3C(=O)N(C)C(=O)[C@@H]23)cc1,12%,x,-1%,0%,26µM*,-10
O=c1oc(-c2ccco2)nc2c1cnn2-c1ccccc1,-1%,-15%,0%,1%,x,3
CC1(c2nnc(Cc3ccccc3)o2)CC(c2ccccc2)=NO1 (configuration not stated),0%,x,0%,6%,-2%,14
COc1ccc(C(=O)Nc2ccc(S(=O)(=O)N(C)c3ccccc3)cc2)cc1,-9%,x,5%,-5%,21µM*,-2
COC(=O)c1ccc2nc(NC(=O)C(C)(C)C)sc2c1,20%,-16%,0%,-5%,4.1µM*,u
CCCC1O[C@@H]2C[C@H]3[C@@H]4CCC5=CC(=O)C=C[C@]5(C)[C@H]4[C@@H](O)C[C@]3(C)[C@]2(C(=O)CO)O1 (some centres not stated),-23%,-7%,0%,-16%,u,u
CCCN1CCC(=O)N(C(CSc2ccc(C)cc2)CC(C)C)CC1 (configuration not stated),x,-5%,x,-23%,u,7
CCC1CCC2(CC1)NC(=O)N(CC(=O)Nc1cccc(S(=O)(=O)N(C)c3ccccc3)c1)C2=O (configuration not stated),12%,x,2%,-1%,16µM*,-15
O=C(Nc1cccc(F)c1)C1CCN(S(=O)(=O)c2ccc3[nH]c4c(c3c2)CCCCC4)CC1,-8%,-3%,-1%,-30%,18µM*,x
Cc1ccc(Cl)cc1N1CCN(C(CC(C)C)c2nnnn2CC2CCCO2)CC1 (configuration not stated),9%,-17%,0%,-5%,x,-16
